Here are results for 19 compounds from the supplement of paper PMC7156485.

What all share (details): concentration: 10 µM; 24 h
In experiment [1] the test system is HCC1569. Kind of experiment: cell number relative to DMSO (% of DMSO); higher = more cells (less growth inhibition / toxicity). The method in brief: (§1)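 Compounds were applied at 10 µM for 24 h at 37 °C, in triplicate, to HCC1569 and TDF cells. The cells were then fixed and stained for H1.0, and nuclei were counterstained with DAPI. Nuclear H1.0 intensity or cell number is reported relative to the plate control as a percent, taking the median of replicates. Smoothing for positional effects was applied to HCC1569 values only.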

The subject of experiment [2] is TDF. Described as above. The method in brief: as §1
The subject of experiment [3] is TDF. Kind of experiment: H1.0 immunofluorescence intensity relative to DMSO (% of DMSO); higher = stronger H1.0 induction, active = 120 or more. The method in brief: as §1
Experiment [4] relates to HCC1569. The experiment is described as follows: H1.0 immunofluorescence intensity relative to DMSO (% of DMSO); higher = stronger H1.0 induction, active = 140 or more. Summed up:
as §1

± gives the standard deviation of the averaged measurements.
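For H1.0 immunofluorescence intensity relative to DMSO in this document: TDF is a line of transformed human dermal fibroblasts of mesenchymal origin.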
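For cell number relative to DMSO in this document: TDF denotes transformed human dermal fibroblasts of mesenchymal origin.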

Consider `O=C1C=C(CO)OCC1=O` [5-hydroxy-2-(hydroxymethyl)-4H-pyran-4-one], for which the cell number in experiment [1] turned out to be 105; in experiment [2] it was 94.6. For the same compound, the H1.0 immunofluorescence intensity is 92.9 (inactive) in experiment [3] and 92 (inactive) in experiment [4].
In the same order, the values of `CCCCCC=CCC=CCCCCCCCCCCC(=O)O` [12(Z), 15(Z)-Heneicosadienoic acid] are 100, 103, 94.4 (inactive) and 105 (inactive).
For `CCCCN1CCC(n2c(=O)[nH]c3ccccc32)CC1.O=C(O)C(=O)O` [NS 521 oxalate], in that order: 98, 102, 86.7 (inactive) and 98.3 (inactive).
For `CC(=O)OC1(C(C)=O)CCC2C3C=C(C)C4=CC(=O)CCC4(C)C3CCC21C` (stereo unspecified) [Megestrol Acetate], in that order: 106, 96.9, 98.9 (inactive) and 104 (inactive).
As for `CCN1CCN(C(=O)NC(C(=O)NC2C(=O)N3C2SC(C)(C)C3C(=O)O)c2ccccc2)C(=O)C1=O` (stereo unspecified) [Piperacillin], the cell number in experiment [1] is 101; in experiment [2], 100. In addition, the figures for the H1.0 immunofluorescence intensity in experiment [3] and in experiment [4] were 95.4 (inactive) and 119 (inactive), respectively.
In the same order, the values of `CC(C)(C)NC(=O)C1CCC2C3CCC4NC(=O)C=CC4(C)C3CCC12C` (stereo unspecified) [Finasteride] are 102, 97.4, 95.4 (inactive) and 108 (inactive).
For `NC(N)=NCc1cccc(I)c1` [N-(3-iodobenzyl)guanidine], in that order: 108, 97.3, 104 (inactive) and 105 (inactive).
In the same order, the values of `O=C(CCc1ccc(O)cc1)c1c(O)cc(O)cc1OC1OC(CO)C(O)C(O)C1O` (stereo unspecified) [Phlorizine] are 101, 99.3, 102 (inactive) and 97.1 (inactive).
Turning to `CCCCCC=CCC=CCCCCCCCCCC(=O)O` [Eicosadienoic acid], the cell number came out at 103 ± 1.2 in experiment [1] and 92.6 ± 7.5 in experiment [2]. Further, the H1.0 immunofluorescence intensity was 100 (inactive) in experiment [3] and 96.4 (inactive) in experiment [4].
In the same order, the values of `COC(=O)[C@@H](N)Cc1ccc(O)c(O)c1.Cl` [L-3,4-Dihydroxyphenylalanine methyl ester hydrochloride] are 102, 110, 94.8 (inactive) and 96.8 (inactive).
In the same order, the values of `CC1(C)NC(=O)N(c2ccc([N+](=O)[O-])c(C(F)(F)F)c2)C1=O` [Nilutamide] are 101, 91, 98.9 (inactive) and 100 (inactive).
With `CC(Cc1ccc(O)c(O)c1)(NN)C(=O)O.O` (stereo unspecified) [Carbidopa.H2O], the cell number in experiment [1] was determined as 103; in experiment [2] it was 107. Besides, the values for the H1.0 immunofluorescence intensity in experiment [3] and in experiment [4] were 99.8 (inactive) and 104 (inactive), respectively.
For `NS(=O)(=O)c1cc2c(cc1Cl)NC(C(Cl)Cl)NS2(=O)=O` (stereo unspecified) [Trichloromethiazide], in that order: 106, 105, 93.9 (inactive) and 110 (inactive).
In the same order, the values of `O=c1sn(-c2cccc3ccccc23)c(=O)n1Cc1ccccc1` [4-benzyl-2-(1-naphthyl)-1,2,4-thiadiazolidine-3,5-dione] are 94.9, 90.9, 101 (inactive) and 98.8 (inactive).
For `CCCCCC=CCC=CCC(O)C=CC=CCCCC(=O)O` (stereo unspecified), the results for the cell number in experiment [1] and in experiment [2] were 102 and 90.4, respectively. The results for the H1.0 immunofluorescence intensity in experiment [3] and in experiment [4] were 96.8 (inactive) and 101 (inactive), respectively.
For `CCCCC=CCCCCCCCC(=O)O` [9(E)-Tetradecenoic acid], in that order: 98.8, 106, 98.8 (inactive) and 98 (inactive).
For `CCCCc1oc2ccccc2c1C(=O)c1cc(I)c(OCCN(CC)CC)c(I)c1.Cl` [Amiodarone.HCl], the cell number was 99.7 in experiment [1] and 105 in experiment [2]. The values for the H1.0 immunofluorescence intensity in experiment [3] and in experiment [4] were 93.8 (inactive) and 110 (inactive), respectively.
Regarding `CCCCCC(O)C=CC1C(=O)C=CC1CC=CCCCC(=O)O` (stereo unspecified) [Prostaglandin J2], the cell number in experiment [1] is 99.8; in experiment [2], 99.5. Moreover, the H1.0 immunofluorescence intensity in experiment [3] was 89.3 (inactive); in experiment [4], 100 (inactive).
In the same order, the values of `NC1CCN(c2nc3c(cc2F)c(=O)c(C(=O)O)cn3-c2ccc(F)cc2F)C1` (stereo unspecified) [Tosufloxacin] are 106, 102, 105 (inactive) and 104 (inactive).
